Consider 99 compounds from PubChem BioAssay AID932 (The Scripps Research Institute Molecular Screening Center, 2007).

In all, about 200,000 compounds went through this assay and about 5,100 (2.5%) were called active. This is one part of a sample in which actives are shown more often than they occur.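 How the source made its calls: active means activation above the screen-wide mean activation plus 3 SD (cut at about 130% in these data); inactive means the rest.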

A short description of the assay: STAT1 signaling activators, primary screen, cell-based, HTS, luciferase reporter (AID 932).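 Further: raw ratio to IFN-gamma control signal so 100% means no change and 0% no light.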 The following applies: NIH 3T3 STAT1-luciferase reporter, IFN-gamma, luminescence; at 5.5 µM; hits give high values; 100% = IFN-gamma alone, no compound. (In general: A reporter such as luciferase makes a cellular process visible.)
Take `CC(C)CCN1CCN(Cc2ccc(C(F)(F)F)cc2)CC1CCO` (centres undefined): the activation (% of control) was 100% (inactive).

Consider `O=C(Nc1ccccc1)c1cc2ccccc2[nH]1`, for which the activation (% of control) is 137% (active). Turning to `CCOc1ccc(NC(=O)CN(C)CC(=O)NC(C)c2ccccc2)cc1OCC` (centres undefined), the activation (% of control) was 99.4% (inactive).

Take `CC(C)Cc1cc(C(=O)NCCc2ccccc2)no1`: the activation (% of control) is 130% (active). With `NC(=O)N1CCc2ccccc21`, the activation (% of control) was 98.2% (inactive).

`COc1ccc(C(=O)Nc2nncs2)c(OC)c1`: the activation (% of control) was 131% (active). The same measure for `Cc1ccc(NC(=O)CNCc2ccccn2)cc1S(=O)(=O)N(C)C`: 97.7% (inactive); for `CC1(C)CC(=O)C/C(=N\NC(=O)c2cccs2)C1`: 101% (inactive). Consider `O=C1CN(C(=O)COC(=O)c2cnc(Cl)c(Cl)c2)c2ccccc2N1`, for which the activation (% of control) was 92.8% (inactive).

In the case of `Cc1ccc(NC(=S)N(CCN2CCCCC2)Cc2ccco2)cc1C`, the activation (% of control) is 98% (inactive).

Turning to `CCOC(=O)C1(CCOC)CCN(Cc2ccc(C(=O)OC)cc2)CC1`, the activation (% of control) was 106% (inactive).

On to `CN=C(c1ccccc1)c1c(C)cccc1C`, for which the activation (% of control) is 93.1% (inactive).

Regarding `CCc1nc(Nc2ccc3nccnc3c2)c2oc3ccccc3c2n1`, the activation (% of control) was 98.2% (inactive).

Regarding `CC(C)NC(=O)/C(C#N)=C\c1ccc(N(C)C)c(Br)c1`, the activation (% of control) is 100% (inactive). The result for `CC(=O)c1cc(C#N)c(N2CCCCC2)nc1C` reads 95.1% (inactive). The result for `CCOC(=O)C1(Cc2ccccc2C(F)(F)F)CCN(C(=O)c2cc(C)n(C)n2)CC1` reads 131% (active); that for `COc1ccc(CC(=O)NCc2nnc(SCC(=O)Nc3nccs3)n2C)cc1`, 91.2% (inactive). The result for `Cc1ccccc1-c1nc(C#N)c(NCc2ccco2)o1` reads 98.1% (inactive); that for `CN1CCCC(OC(=O)COc2ccc(Br)cc2)C1` (centres undefined), 101% (inactive).

Take `COc1ccc(NC(=S)NCCNC(C)=O)cc1`: the activation (% of control) is 103% (inactive).

On to `COc1ccc(/C=C2/SC(=O)N(CCCCCC(=O)Nc3ccccc3C(=O)O)C2=S)cc1`, for which the activation (% of control) was 102% (inactive). On to `CCOC(=O)c1c(NC(=S)NC(=O)/C=C/c2cccs2)sc(C)c1C`, for which the activation (% of control) was 105% (inactive). For the compound `O=C(Nc1ccc2sc3ccccc3c(=O)c2c1)c1ccccc1Cl`, the activation (% of control) was 144% (active).

`CCOC(=O)CNC(=O)c1nn(-c2cccc(OC)c2)c(=O)c2ccccc12`: the activation (% of control) is 130% (active).

Consider `Cc1ccsc1C(=O)N/N=C/c1ccc([N+](=O)[O-])cc1`, for which the activation (% of control) was 146% (active). `Cc1ccc(C)c(-n2ccnc2SCC(N)=O)c1`: the activation (% of control) was 102% (inactive). Consider `CC(=O)NCC(=O)N1CCCC(C(=O)c2ccc3c4c(cccc24)CC3)C1` (centres undefined), for which the activation (% of control) is 99.2% (inactive).

For the compound `Cc1cc(C)nc(-n2ncc3c2CC(c2ccc(C(C)C)cc2)CC3=O)n1` (centres undefined), the activation (% of control) is 104% (inactive). `O=C(/C=C/c1cccs1)NCc1cccnc1`: the activation (% of control) is 101% (inactive). On to `CC(=O)OC(COc1ccc(F)cc1)Cn1cnc2ccccc21` (centres undefined), for which the activation (% of control) was 103% (inactive). `CSc1ccccc1NC(=O)CN(C)CC(=O)Nc1cccc(Br)c1`: the activation (% of control) is 89.3% (inactive). Take `O=C(CC(=O)N/N=C\c1ccc(F)cc1)NCCc1ccccc1`: the activation (% of control) is 100% (inactive).

Turning to `N#Cc1c(NC(=O)C2CCCO2)sc2c1CCCCC2` (centres undefined), the activation (% of control) was 139% (active). The result for `COc1ccc(CCNC(=O)CN(c2ccccc2)S(C)(=O)=O)cc1` reads 98% (inactive). With `CC1=NN(c2ccccc2)C(=O)C1C(=O)c1ccc([N+](=O)[O-])cc1` (centres undefined), the activation (% of control) is 94.7% (inactive).

Consider `O=C(NCc1cn2ccsc2n1)Nc1ccc(Cl)cc1`, for which the activation (% of control) is 102% (inactive). As to `O=C(NCCc1c[nH]c2ccccc12)c1cc2ccccc2oc1=O`, the activation (% of control) was 143% (active). Turning to `O=C(/C=C/c1ccc(Cl)cc1)Nc1ccc(S(=O)(=O)Nc2ncccn2)cc1`, the activation (% of control) was 107% (inactive). For `OC(c1nnc(-c2ccccc2)o1)c1cccs1` (centres undefined), the activation (% of control) is 117% (inactive). Consider `CN(Cc1nc2ccc(F)cc2[nH]1)Cc1nc(CC2CC2)no1`, for which the activation (% of control) is 107% (inactive). The result for `CNC(=O)c1ccc(NC(=O)c2cccc(C(F)(F)F)c2)cc1` reads 98.4% (inactive); that for `O=C1/C(=C\c2ccccc2Cl)SC(=S)N1CCC(=O)N1CCCc2ccccc21`, 98.2% (inactive).

In the case of `COCCCNC(=O)Cn1cc(/C=C(\C#N)C(=O)N2CCN(c3ccccc3)CC2)c2ccccc21`, the activation (% of control) is 96.8% (inactive).

For the compound `CCC(=O)Nc1ccc(C(=O)N2CCN(C(=O)c3ccco3)CC2)cc1`, the activation (% of control) is 99.8% (inactive). The same measure for `COc1ccc(C(C)=O)cc1CSc1nc2nc(C)cc(C)n2n1`: 93.7% (inactive); for `Cc1ccc(NC(=O)Nc2ccc3oc(C)nc3c2)cc1`: 177% (active). The same measure for `Cc1cccc(NC(=O)c2cc(N3C(=O)CCC3=O)ccc2Cl)n1`: 98.4% (inactive); for `O=C(Nc1ccccc1)OCc1cc(-c2ccc(Cl)cc2)on1`: 95.6% (inactive). Regarding `CCc1cc2c(=O)c(-c3ccc(F)cc3)c(C(F)(F)F)oc2cc1OCC(=O)O`, the activation (% of control) is 97.7% (inactive). The same measure for `O=C(OCC(=O)c1c[nH]c2ccccc12)c1cccc(O)c1`: 93.7% (inactive). With `CN(C)c1ccnc2sc(C(=O)c3ccccc3)c(N)c12`, the activation (% of control) was 153% (active). The result for `O=C(NCCc1ccccc1)c1ccc(NC2=NC3CS(=O)(=O)CC3S2)cc1` (centres undefined) reads 102% (inactive); that for `COc1ccc2ccccc2c1CNc1nnnn1C`, 99.2% (inactive). Consider `c1ccc(-c2[nH]ncc2-c2nc3ccccc3[nH]2)cc1`, for which the activation (% of control) was 89.6% (inactive). `COc1ccc(S(=O)(=O)NCC2CCCN(C(=O)c3occc3C)C2)cc1` (centres undefined): the activation (% of control) was 96.8% (inactive). Regarding `COc1ccccc1N1CCN(C(=O)c2cc(-c3ccc(Br)cc3)on2)CC1`, the activation (% of control) is 99.6% (inactive). For the compound `Cc1csc(NC(=O)CSc2ccc(-c3ccc(F)cc3)nn2)n1`, the activation (% of control) was 112% (inactive).

With `COc1ccc(OCC(=O)NNC(=O)c2cccc(C)c2)cc1`, the activation (% of control) is 103% (inactive). For `CC(=O)c1sc(NC(=O)CCCOc2ccccc2C)nc1C`, the activation (% of control) was 105% (inactive).

With `Cc1ccc(N/N=C2\COC(C)(C)CC2=O)cc1`, the activation (% of control) was 142% (active). For `CC1=CC2=NC(=O)CC(C)(C(=O)N(CC(=O)NC(C)(C)C)Cc3ccccc3)N2C=C1` (centres undefined), the activation (% of control) was 106% (inactive). For `Cc1nnc(SCC2=C(C(=O)O)N3C(=O)C(NC(=O)Cn4nc(C)c(Cl)c4C)C3SC2)s1` (centres undefined), the activation (% of control) was 99.2% (inactive).

In the case of `O=C(N/N=C\c1ccc(Br)cc1)c1ccc(Cn2cccn2)o1`, the activation (% of control) was 118% (inactive). For the compound `Cc1ccc(S(=O)(=O)N(NC2=NS(=O)(=O)c3ccccc32)C(=O)c2ccccc2)cc1`, the activation (% of control) was 106% (inactive). For the compound `CCCc1cc(-c2nc(-c3ccc(C)cc3)cs2)ccn1`, the activation (% of control) was 99.8% (inactive). The same measure for `N#Cc1c(NC(=O)CCCl)sc2c1CCCCC2`: 101% (inactive). For the compound `COc1ccc(C(=O)Nc2ccc(S(=O)(=O)NC(C)C)cc2)cc1`, the activation (% of control) is 93.8% (inactive). Turning to `COc1ccc(OC)c(/C=C/C(=O)OCC(=O)Nc2ccc3c(c2)OCCO3)c1`, the activation (% of control) is 98.4% (inactive). Take `O=C(/C=C/c1ccc2c(c1)OCO2)NCc1ccc(F)cc1`: the activation (% of control) was 101% (inactive).

With `Cc1nonc1C1CCCN1Cc1nc(-c2ccc(F)cc2F)oc1C` (centres undefined), the activation (% of control) was 96% (inactive). On to `O=C(Nc1ccncc1)c1c(F)cccc1F`, for which the activation (% of control) is 105% (inactive).

As to `Cc1cccc(CSc2nnc(NC(=O)CSc3nnc(C)s3)s2)c1`, the activation (% of control) is 107% (inactive). Consider `Cc1ccccc1C(=O)Nc1ccc(N2CCCCCC2)cc1`, for which the activation (% of control) is 141% (active). The same measure for `O=c1oc2ccccc2cc1-c1cn(-c2ccccc2)c(=S)[nH]1`: 28.6% (inactive); for `COCCOC(=O)c1c(C)oc2cc(Br)c(OCC(N)=O)cc12`: 94.5% (inactive). Consider `O=C(NC1CCCC1)C(NS(=O)(=O)c1ccc(Br)s1)c1ccccc1` (centres undefined), for which the activation (% of control) was 94.7% (inactive). Take `O=c1c(Cl)c(NC2CC2)cnn1-c1ccccc1`: the activation (% of control) was 108% (inactive). As to `CC(C)c1ccc(Nc2ncccc2C#N)cc1`, the activation (% of control) is 135% (active). As for `CSc1ccc(/C=N/NC(=O)c2cccc(Cl)c2)cc1`, the activation (% of control) was 150% (active).

Take `Cc1ccc(NC(=O)CC2S/C(=N/N=C3\CCCc4ccccc43)NC2=O)cc1` (centres undefined): the activation (% of control) is 107% (inactive). As for `O=c1c(-c2ccccc2)coc2cc(O)ccc12`, the activation (% of control) was 137% (active). Take `COc1ccc(NC(=O)Nc2ccc3nc(C)c(C)nc3c2)cc1`: the activation (% of control) is 103% (inactive). On to `COc1cc(/C=N/n2c(C)n[nH]c2=S)ccc1OCc1ccccc1`, for which the activation (% of control) is 144% (active).

As for `Cc1nnnn1/C(=C\c1ccccc1)C(=O)OCC(=O)N1CC2(C)CC1CC(C)(C)C2` (centres undefined), the activation (% of control) is 99.2% (inactive). For `CCSC1=NCCN1C(=O)c1ccc(S(=O)(=O)N(CC)CC)cc1`, the activation (% of control) is 95.6% (inactive). The same measure for `O=C(O)CCCCCNc1ncnc2ccc(Br)cc12`: 104% (inactive); for `COc1ccc(-c2cn(-c3ccc(OC)cc3)c(=S)[nH]2)cc1`: 110% (inactive); for `O=C(Nc1cccc(Cl)c1)OCc1ccccn1`: 130% (active). The result for `COc1ccc2nc(Nc3nc4ccc(NC(C)=O)cc4s3)sc2c1` reads 109% (inactive); that for `CC(C)(C)c1csc(NC2=NS(=O)(=O)c3ccccc32)n1`, 130% (active).

Turning to `COc1cc(S(=O)(=O)N2CCOCC2)ccc1NC(=O)COc1ccc(N(C)S(=O)(=O)c2ccc(C)cc2)cc1`, the activation (% of control) was 88.9% (inactive).

For `COCCNc1nc(N)c([N+](=O)[O-])c(NCCO)n1`, the activation (% of control) is 114% (inactive). In the case of `CC(=O)COc1ccc2c(-c3ccccc3)cc(=O)oc2c1`, the activation (% of control) is 109% (inactive). On to `COCc1c(C(=O)OCc2c(C)noc2C)oc2ccccc12`, for which the activation (% of control) was 100% (inactive).

Regarding `CC(=O)Nc1ccc(S(=O)(=O)Nc2nccc(/C=C/c3ccccc3F)n2)cc1`, the activation (% of control) is 98.1% (inactive). In the case of `Cn1cccc1/C=C1\SC(=O)N(CC(=O)Nc2ccc(F)cc2)C1=O`, the activation (% of control) was 100% (inactive). As to `O=C1N=C(N2CCOCC2)S/C1=C\C=C/c1ccccc1`, the activation (% of control) was 141% (active). With `C/[N+]([O-])=C\c1ccc([N+](=O)[O-])o1`, the activation (% of control) is 99.5% (inactive). As to `Cc1ccc(OCC(=O)Nn2cnc3ccccc32)cc1`, the activation (% of control) is 104% (inactive).
